Measurements taken from the supplement of paper PMC6555819.

Tests used:
Test in all cases: PBM binding z-score (relative to random genomic background probes); higher = stronger binding; sequences stand for … in GC…GCGATTGACAGCGTAGAATGAAGG
[1] = test system: PPARg:RXRa DBDmut IVT, anti-RXR (DBD mutation: RXRa K156A/R161A, NR concentration 270 nM, RXRa partner concentration 90 nM)
Method in brief: (§1)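 Custom Agilent 4×180K protein-binding microarrays carried double-stranded probes. Their 34-nt variable regions held direct-repeat seeds, single-nucleotide variants, half-site ablations and random human genomic background sequences. Arrays were incubated 1 h with ligand-free nuclear receptor dimers in PBS pH 7.4, 2% milk, 0.02% Triton X-100, 1 mM DTT, 0.2 mg/mL BSA and 0.4 mg/ml salmon testes DNA. Antibodies against each partner (one per run) detected binding, and scanned fluorescence was regression-normalized. Binding z-scores use random background probes as reference.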

[2] = test system: PPARg:RXRa IVT, anti-PPARg (NR concentration 270 nM, RXRa partner concentration 90 nM)
Method in brief: as §1

[3] = test system: PPARg DBDmut:RXRa IVT, anti-PPARg (DBD mutation: PPARg1 K132A/R137A, NR concentration 270 nM, RXRa partner concentration 90 nM)
Method in brief: as §1

[4] = test system: PPARg DBDmut IVT, anti-PPARg (DBD mutation: PPARg1 K132A/R137A, NR concentration 270 nM)
Method in brief: as §1

[5] = test system: PPARg homodimer (NR concentration 180 nM)
Method in brief: as §1

[6] = test system: PXR:RXRa (NR concentration 270 nM, RXRa partner concentration 90 nM)
Method in brief: as §1

[7] = test system: PXR homodimer (NR concentration 270 nM)
Method in brief: as §1

[8] = test system: RARa:RXR (NR concentration 270 nM, RXRa partner concentration 90 nM)
Method in brief: as §1

[9] = test system: RARa homodimer (NR concentration 270 nM)
Method in brief: as §1

[10] = test system: RARb:RXRa (NR concentration 270 nM, RXRa partner concentration 90 nM)
Method in brief: as §1

Sequence	PBM binding z-score [1]	PBM binding z-score [2]	PBM binding z-score [3]	PBM binding z-score [4]	PBM binding z-score [5]	PBM binding z-score [6]	PBM binding z-score [7]	PBM binding z-score [8]	PBM binding z-score [9]	PBM binding z-score [10]
TCTAGTTGGTCACGGAGTTCACACACGACGGGTA	2.4	2.92	1.45	0.822	1.92	4.53	3.62	2.15	0.649	2.87
ACCGAAAGGTCGAAGGTGAGTATACCCACCCGAA	0.582	2.06	0.374	0.174	0.885	3.14	0.0236	4.6	0.157	3.84
GATGCTAGGTCAGGTTGGTCAGCTAACGGGTACG	1.91	2.23	-0.346	-0.425	1.67	0.452	0.0675	0.755	-0.108	3.46
ATCGCTAGGTAAAGATAGTTCAGTGAATGCAAAT	-0.327	-0.329	0.673	0.059	0.116	0.306	0.193	0.173	0.336	0.139
GCTTACGGGTCAAAGGTGATAGCATGAATAGAAT	5.42	5.3	1.11	0.857	2.81	4.78	-0.0532	6.93	0.406	4.09
AGAACGAGGTCAATGAGTTGATAGCACGGGTGGC	5.59	5.76	1.71	0.861	3.64	5.72	8.63	5.14	0.929	4.89
ATATGTAGGTTACATCCAGGTCATTCAGGCTATG	7.73	7.59	2.75	2.95	2.59	3.82	4.54	3.35	1.06	2.53
ATATGTAGGTTATCGGGTCATTGAGTTTGCGCAT	7.71	7.5	3.11	1.9	2.89	4.55	10.5	3.82	1.41	2.86
ACTATTAGTTGAGACGAGGGCAACCGGTAGGTTG	0.0734	0.502	0.336	-0.0704	-0.0372	1.47	0.373	0.84	0.204	1.4
CATGCTAGGTCAATGGTCAGCTAAAGCAGCTCGC	3.11	3.53	-0.274	-0.0398	1.14	0.721	-0.406	1.82	-0.113	3.87
CCTCGGAGAACAACAGGAGGTCAGAGCTGCCAGA	-0.197	-0.0712	-1.48	-1.85	1.77	1.71	0.361	2.04	0.98	2.01
TCTTTTAGATCAGCAGGTTAAGAAAGCTGGCCAA	1.92	0.4	0.922	0.837	0.344	0.321	0.072	0.753	0.437	0.563
TGTCAAAGTTGAAAGGTAACGTAAGTATCCACAC	-0.206	3.18	0.664	0.491	0.376	1.38	0.066	2.56	0.0354	2.15
CGACAAAGTTCAAGGTAACGTAACAGAAAGCAGC	0.277	1.76	0.591	0.507	2.08	3.81	2.44	3.27	1.06	4.89
GCGACTGGGGCAAAGCAGGTGACCATAAGGTTGG	4.22	3.65	-0.66	-0.849	0.17	-0.318	-0.7	0.805	-0.538	0.913
TCGATTAGGTTAGTCGGGGCATTCAGCCAACATA	2.2	0.996	0.0217	-0.0761	0.302	0.39	0.0297	0.45	-0.0114	0.705
TCATATAGGTCAACAGGTGAAAGTCCGTAAGTTA	7.13	7.59	3.03	1.96	3.88	3.49	1.08	4.84	2.3	4.83
TCTGCTAGGTCAACGAAGGTCAGCTAATCTGCTA	4.15	4.53	0.834	0.313	3.51	5.64	0.241	4.51	0.797	4.95
CGTCCAAGGTCAAGGTCAGTGGAAGAGACTCGAA	3.54	4.55	0.113	-0.109	3.84	4.68	1.08	4.79	0.944	5.61

Sequence	PBM binding z-score [1]	PBM binding z-score [2]	PBM binding z-score [3]	PBM binding z-score [4]	PBM binding z-score [5]	PBM binding z-score [6]	PBM binding z-score [7]	PBM binding z-score [8]	PBM binding z-score [9]	PBM binding z-score [10]
AGTGAAAGTTCACTAGGTAACGTAAGATTCAGCT	2.6	4.86	1.41	0.57	2.04	3.61	2	3.07	0.607	4.44
GCTTACGGGTCAAATGTTATAGCATGAATAGAAT	4.4	4.44	1.56	1.2	2.47	3.34	-0.148	4.24	0.995	3.88
GCGACTGGGGCAAAGCAGCTTACCATAAGGTTGG	4.53	3.13	-0.355	-0.462	-0.569	-0.681	-0.894	-0.835	-1.36	0.456
TAGCCTGGGTCATTCAGGGGCCAGTATAGAAAGC	0.888	2.36	0.524	-0.652	1.98	2.3	-0.415	3.78	-0.568	3.35
CGTCCAAGGTCAAAGAGGTCAGTGAATGCCGAGT	3.99	4.53	0.213	-0.987	5.13	6.71	12.7	6.05	1.8	5.48
CCTACTGGGCCATTCAGCGGTCATTGATCATATG	4.3	3.25	0.0512	-0.76	0.303	-0.111	-0.0854	0.0105	0.0285	1.2
CCTTACGTGTCACTGACAGGTTATAGCATTTGGA	2.18	1.32	0.83	1.13	1.53	0.903	0.611	1.21	1.67	1.19
ATCTCTTGGTAACCAAGTTCAGTGAATGCCGAAC	-0.417	0.552	0.44	0.768	0.28	1.92	2.1	0.475	-0.473	0.956
CCTACTGGGCCATCAAGTCATTGATATCAACGTT	3.82	3.91	-0.107	0.228	0.653	-0.138	-0.334	0.32	0.00429	0.23
CCTACTGGGCCATTCAGAGGTCATTGGTCATATG	3.85	4.26	-0.0478	0.266	1.61	4.57	2.34	4.46	0.727	3.03
CGTCCAAGGTCAAAGGTCAGTGGAGAGATGACGG	3.88	5.79	1.38	0.543	4.78	7.21	1.94	8.88	2.17	6.16
CAAACTAGGTCACGAAAGGTCAAAGTAGAATGAC	8.54	9.02	2.85	3.25	6.18	6.93	2.94	7.51	4.51	5.71
CCGACTGGGCCAAGGTCATTGATCAGTCAAAGCA	2.08	2.75	-1.14	-0.87	2.42	3.48	0.921	3.76	0.257	3.26
TCTGCTAGGTCAGTTGGTCAGCTTACGAGCTGCC	2.73	3.32	0.732	-0.0451	-0.25	0.13	-0.847	0.661	-0.758	3.36
CATACAGGGCCAGCTAGGCCAGAGTAGGGACGGC	-0.75	-0.0426	-0.139	-0.903	-0.651	-0.993	-0.765	-0.772	-0.751	0.645
AGTCACAGTTCAGGACGAGGTAACGTAAAGCACG	-0.095	0.996	0.513	0.376	0.443	1.13	0.45	1.52	0.51	2.08
GCAGACAGGTGAAACGCCGGTAACTCAGGGTGGC	0.72	0.227	-0.163	-1.53	-0.427	-0.468	-0.822	0.0984	-1.03	0.606
AGAATGAGGTTATACGTAGATCAGGGACGAAAGT	3.78	2.16	1.14	1.42	0.4	1.12	0.405	1.49	0.392	1.42
GCATATAGGTAATACAATGTGAAAGTCCGATTGT	4.03	2.5	1.42	1.13	0.581	0.112	0.544	0.557	0.819	0.0649
